# Test results reported in PubChem BioAssay AID504357 (The Scripps Research Institute Molecular Screening Center, 2011).
# Out of some 340,000 compounds screened, about 700 (0.21%) were called active. No stated cut-off is given here; in the data, active means inhibition above about 22% (passing the limit was not always enough); inactive means the rest. This excerpt belongs to a sample that is enriched for actives.
# Target: Mu-type opioid receptor (Homo sapiens) + Delta-type opioid receptor (Homo sapiens) (UniProt P35372+P41143)
# Sequence (P35372 whole entry, looked up): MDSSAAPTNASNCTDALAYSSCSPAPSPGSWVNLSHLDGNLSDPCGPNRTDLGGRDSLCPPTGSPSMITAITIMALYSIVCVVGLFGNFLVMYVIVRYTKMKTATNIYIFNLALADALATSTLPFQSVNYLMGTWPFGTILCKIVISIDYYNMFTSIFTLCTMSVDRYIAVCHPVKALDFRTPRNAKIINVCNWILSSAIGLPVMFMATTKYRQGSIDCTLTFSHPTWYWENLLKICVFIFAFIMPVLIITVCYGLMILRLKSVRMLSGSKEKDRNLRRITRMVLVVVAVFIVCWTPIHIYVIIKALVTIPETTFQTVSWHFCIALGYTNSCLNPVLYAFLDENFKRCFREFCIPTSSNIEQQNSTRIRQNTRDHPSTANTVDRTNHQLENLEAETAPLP
# Sequence (P41143 whole entry, looked up): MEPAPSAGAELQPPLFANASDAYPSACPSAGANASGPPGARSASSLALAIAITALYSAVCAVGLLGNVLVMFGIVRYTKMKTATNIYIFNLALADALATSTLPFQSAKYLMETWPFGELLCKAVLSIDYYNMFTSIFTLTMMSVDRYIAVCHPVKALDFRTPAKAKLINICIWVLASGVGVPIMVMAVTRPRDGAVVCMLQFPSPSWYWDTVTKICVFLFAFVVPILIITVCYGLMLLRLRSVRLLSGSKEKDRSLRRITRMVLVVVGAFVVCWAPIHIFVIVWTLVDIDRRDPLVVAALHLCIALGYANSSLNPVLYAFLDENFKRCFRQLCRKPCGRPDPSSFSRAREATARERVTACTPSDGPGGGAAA
# Experiment: inverse agonists of MOR-DOR heterodimerization, primary screen, cell-based, luminescence (AID 504357);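 further: 0% = cells with DMSO and 100% = wells without cells with DMSO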
# Details: cell-based MOR-DOR heterodimer luminescence, inverse agonism; at 9.3 µM; active compounds read high
row,Structure (SMILES),inhibition
1,O=C(NCCN1CCOCC1)/C(=C/c1ccc(F)cc1)NC(=O)c1ccccc1,18.7% (inactive)
2,CCc1cccc(C)c1NS(=O)(=O)c1cc(Br)cnc1N,-50.1% (inactive)
3,O=C1C(Cl)=C(N2CCOCC2)C(=O)N1c1ccccc1,7.3% (inactive)
4,COc1cc(C(=O)OC(C)C(=O)NCC2CCCCC2)cc(NC(=O)c2ccco2)c1OC (centres undefined),-157% (inactive)
5,CC(=O)Nc1ccc(S(=O)(=O)N2CCN(c3ccc([N+](=O)[O-])c(NCCN4CCOCC4)c3)CC2)cc1,4.65% (inactive)
6,O=C(COc1ccccc1)Nc1ccc(F)cc1,7.72% (inactive)
7,O=C(O)CCN1C(=O)CC2(CCCCC2)C1=O,14.8% (inactive)
8,CN(CC(=O)Nc1cccc2c1CCCC2)S(=O)(=O)c1ccc(Cl)cc1,-0.65% (inactive)
9,Cc1ccc(S(=O)(=O)N(C)c2ccc(OCC(=O)NC3=NCCS3)cc2)cc1,7.13% (inactive)
10,CN(/N=C/c1ccccc1)C(=S)c1ccccc1,-3.87% (inactive)
11,COc1ccc(NC(=O)CCn2ccnc2)c(OC)c1,9.95% (inactive)
12,O=C(c1ccco1)N1CCN(C(=O)C2CC(c3ccc(Cl)c(Cl)c3)=NO2)CC1 (centres undefined),9.92% (inactive)
13,COCC(C)OC(=O)c1c(N)n(CCCN2CCOCC2)c2nc3ccccc3nc12 (centres undefined),10.3% (inactive)
14,O=C1N=C(N2CCOCC2)CS1,0.02% (inactive)
15,CC(=O)c1ccc(NC(=O)CCc2nnc3ccc(NCc4ccco4)nn23)cc1,18.1% (inactive)
16,CN(C(=O)CCn1c(=S)oc2ccccc21)C1CCCCC1,10.3% (inactive)
17,CCc1c(Nc2ccccc2C)nc(N)[nH]c1=O,0.05% (inactive)
18,O=C(O)C(=Cc1ccccc1[N+](=O)[O-])c1ccccc1,9.45% (inactive)
19,CSCCC(NC(=O)COc1ccccc1)C(=O)OCC(=O)c1cc2ccccc2o1 (centres undefined),68.4% (active)
20,COC(=O)c1cccc(C(=O)N2CCCC(Nc3ccc4c(c3)OCCO4)C2)c1 (centres undefined),-2.83% (inactive)

row,Structure (SMILES),inhibition
1,FC(F)(F)C1CCCN(c2nsc3ccccc23)C1 (centres undefined),11.2% (inactive)
2,COC(CNC(=O)c1ccc2c(c1)ncn2-c1cc(C)cc(C)c1)OC,13% (inactive)
3,NNc1cccc(C=Cc2ccccc2)cc1=O,-23.2% (inactive)
4,Cc1ccccc1C(CC(=O)c1cccs1)C(C#N)C#N (centres undefined),8.61% (inactive)
5,COc1ccc(NC(=O)c2cccc3c2C(=O)N(CC2CCCO2)C3)cc1OC (centres undefined),16.3% (inactive)
6,CC1CCN(C(=O)c2ccc3c(=O)n4c(nc3c2)CCCCC4)CC1,-4.92% (inactive)
7,N#CC1=C(N)C(C#N)(C#N)[C@H](c2ccsc2)[C@H]2COCC=C12,25.7% (active)
8,CSc1ccccc1C(=O)OCC(=O)N1CCN(C(C)=O)CC1,12.6% (inactive)
9,CCCNC(=O)N1CCN(C(=O)NCCC)CC1,-0.22% (inactive)
10,CC(CC(=O)N1CCN(c2ccccc2)CC1)S(=O)(=O)c1ccc2c(c1)NC(=O)CS2 (centres undefined),4.28% (inactive)
11,CCOc1ccc(NC(=O)c2ccc(NC(=O)C3CCCO3)cc2)cc1 (centres undefined),12.6% (inactive)
12,CC(c1ccco1)N(C(=O)c1ccc(S(=O)(=O)N2CCCCC2)cc1)c1ccccn1 (centres undefined),13.7% (inactive)
13,COc1cc(C(C)=O)ccc1OC(=O)CN1C(=O)c2ccccc2C1=O,17.3% (inactive)
14,CCOC(=O)CN1C(=O)C(O)(CC(=O)c2ccccn2)c2ccccc21 (centres undefined),49.5% (active)
15,COc1cccc(-c2ccc(C#N)c(SCC(=O)NCCc3ccc(Cl)cc3)n2)c1,-45.6% (inactive)
16,O=C(CC(=O)c1cccnc1)c1ccccc1,13.2% (inactive)
17,CCNc1nc(NC(C)C)nc(OCCOC(=O)c2ccccc2)n1,0.3% (inactive)
18,CCN1C[C@@H]2[C@@H]3C(=O)N(Cc4ccccc4)C(=O)[C@@H]3[C@](C)(C1=O)N2C(=O)c1ccc(C(C)(C)C)cc1,0.58% (inactive)
19,Cc1ccccc1OCC(=O)NNC(=O)c1ccc(-n2cncn2)c([N+](=O)[O-])c1,8.19% (inactive)
20,CCCCCC(O)(CCN1CCCCC1)c1ccccc1 (centres undefined),4.99% (inactive)

row,Structure (SMILES),inhibition
1,CCCS(=O)(=O)C(=C1Nc2ccccc2N1)S(=O)(=O)CCC,3.81% (inactive)
2,O=C(CCN1CCN(C/C=C/c2ccccc2)CC1)Nc1ccccc1Cl,1.43% (inactive)
3,O=C(CCl)NNc1cccc(Cl)n1,75% (active)
4,Cc1nc2nc(SCC(=O)Nc3cccc(F)c3)[nH]c2cc1Br,-28.8% (inactive)
5,O=C(CN1C(=O)C2C3C=CC(C3)C2C1=O)NCC1COc2ccccc2O1 (centres undefined),-16.6% (inactive)
6,Cc1ccc2c(c1)C(O)(CC(=O)c1cccnc1)C(=O)N2 (centres undefined),37.3% (active)
7,Cc1cc(Cl)c2oc(C(=O)N(C)C(C)c3ccccn3)c(C)c2c1 (centres undefined),-14% (inactive)
8,O=C1NC(=O)C(CCc2ccccc2)(c2ccccc2)N1 (centres undefined),16.3% (inactive)
9,O=S(=O)(c1cnccc1N1CCN(/N=C/c2ccc(Br)cc2)CC1)N1CCCCC1,6.92% (inactive)
10,Nc1ccc2c(c1)C(O)c1ccc(Cl)cc1-2 (centres undefined),-2.52% (inactive)
11,COC(=O)Cc1ccc(NC(=S)NCc2ccccc2)cc1,5.98% (inactive)
12,Cc1cccc(C)c1Nc1c(-c2ccccc2O)nc2ncccn12,5.45% (inactive)
13,COc1cc(NS(=O)(=O)c2ccc3ccccc3c2)c2ncccc2c1,38.6% (active)
14,CC(=O)c1ccc(NC(=O)C(C)N(C)CC(=O)Nc2ccccc2Cl)cc1 (centres undefined),2.42% (inactive)
15,O=C(NCC1COc2ccccc2O1)C1(c2ccccc2)CCCC1 (centres undefined),4.79% (inactive)
16,O=C(/C=C/c1ccc(Cl)cc1)NCCCn1ccnc1,1.46% (inactive)
17,COc1cc(/C=C/C(=O)N2CCc3ccccc3C2)cc(OC)c1OC,15.2% (inactive)
18,CC1CCCCC1NC(=O)COC(=O)Cc1ccc(Cl)cc1 (centres undefined),21.7% (inactive)
19,CC1CN(S(=O)(=O)c2ccc(C(=O)NN3CCN(C)CC3)cc2)CC(C)O1 (centres undefined),-5.71% (inactive)
